According to ChEMBL document CHEMBL2218924, “A broad activity screen in support of a chemogenomic map for kinase signalling research and drug discovery” (Biochem J, 2013):

Experiments:
[1] = target: Death-associated protein kinase 1 (Homo sapiens) (UniProt P53355); conditions: at 10 µM
[2] = target: Death-associated protein kinase 2 (Homo sapiens) (UniProt Q9UIK4); conditions: at 1 µM
[3] = target: Death-associated protein kinase 2 (Homo sapiens) (UniProt Q9UIK4); conditions: at 10 µM
[4] = target: T1, Serine/threonine-protein kinase DCLK2 (Homo sapiens) (UniProt Q8N568); conditions: at 1 µM
T1 sequence (whole entry): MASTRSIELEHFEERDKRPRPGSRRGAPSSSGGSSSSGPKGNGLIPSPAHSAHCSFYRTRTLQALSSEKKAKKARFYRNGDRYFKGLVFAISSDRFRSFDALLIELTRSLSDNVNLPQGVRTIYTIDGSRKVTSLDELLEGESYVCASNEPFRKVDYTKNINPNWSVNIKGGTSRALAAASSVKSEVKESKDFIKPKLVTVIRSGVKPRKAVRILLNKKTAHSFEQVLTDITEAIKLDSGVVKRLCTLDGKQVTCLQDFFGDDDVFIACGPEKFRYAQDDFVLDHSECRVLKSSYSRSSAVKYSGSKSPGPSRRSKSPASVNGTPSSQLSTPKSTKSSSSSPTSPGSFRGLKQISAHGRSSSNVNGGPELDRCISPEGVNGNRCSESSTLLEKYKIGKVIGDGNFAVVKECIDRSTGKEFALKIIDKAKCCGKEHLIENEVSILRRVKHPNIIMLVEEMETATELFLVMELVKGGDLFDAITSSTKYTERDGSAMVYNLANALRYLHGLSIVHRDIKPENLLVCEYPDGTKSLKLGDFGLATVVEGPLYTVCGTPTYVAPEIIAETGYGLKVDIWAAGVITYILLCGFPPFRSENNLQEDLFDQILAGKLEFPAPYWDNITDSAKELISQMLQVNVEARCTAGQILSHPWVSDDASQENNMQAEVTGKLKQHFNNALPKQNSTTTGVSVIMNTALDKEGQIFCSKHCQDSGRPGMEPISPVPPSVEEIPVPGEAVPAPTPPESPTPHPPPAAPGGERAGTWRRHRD

[5] = target: T1, Serine/threonine-protein kinase DCLK2 (Homo sapiens); conditions: at 10 µM
[6] = target: T2, Discoidin domain-containing receptor 2 (Homo sapiens) (UniProt Q16832); conditions: at 1 µM
T2 sequence (whole entry): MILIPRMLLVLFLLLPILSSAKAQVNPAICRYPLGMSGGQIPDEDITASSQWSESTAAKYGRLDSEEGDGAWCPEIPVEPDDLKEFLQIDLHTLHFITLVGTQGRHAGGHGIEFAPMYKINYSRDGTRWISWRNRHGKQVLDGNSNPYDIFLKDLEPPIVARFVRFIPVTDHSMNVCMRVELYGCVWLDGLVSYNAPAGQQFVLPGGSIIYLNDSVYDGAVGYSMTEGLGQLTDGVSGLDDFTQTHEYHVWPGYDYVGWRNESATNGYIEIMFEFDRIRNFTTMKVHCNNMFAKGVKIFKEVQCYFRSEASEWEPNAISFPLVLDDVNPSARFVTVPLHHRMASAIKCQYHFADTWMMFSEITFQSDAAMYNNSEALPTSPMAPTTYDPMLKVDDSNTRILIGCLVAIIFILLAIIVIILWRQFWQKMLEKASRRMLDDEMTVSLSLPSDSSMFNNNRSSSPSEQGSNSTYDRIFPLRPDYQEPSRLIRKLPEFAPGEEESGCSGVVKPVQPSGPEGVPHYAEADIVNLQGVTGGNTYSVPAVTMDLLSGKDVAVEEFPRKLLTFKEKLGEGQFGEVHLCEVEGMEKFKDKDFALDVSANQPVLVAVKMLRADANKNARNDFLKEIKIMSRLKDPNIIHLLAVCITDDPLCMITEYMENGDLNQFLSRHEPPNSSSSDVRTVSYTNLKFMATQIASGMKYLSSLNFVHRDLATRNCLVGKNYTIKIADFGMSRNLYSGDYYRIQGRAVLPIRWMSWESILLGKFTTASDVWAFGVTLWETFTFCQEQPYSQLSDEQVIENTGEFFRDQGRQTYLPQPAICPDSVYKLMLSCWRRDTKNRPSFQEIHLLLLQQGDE

[7] = target: T2, Discoidin domain-containing receptor 2 (Homo sapiens); conditions: at 10 µM
[8] = target: T3, Myotonin-protein kinase (Homo sapiens) (UniProt Q09013); conditions: at 1 µM
T3 sequence (whole entry): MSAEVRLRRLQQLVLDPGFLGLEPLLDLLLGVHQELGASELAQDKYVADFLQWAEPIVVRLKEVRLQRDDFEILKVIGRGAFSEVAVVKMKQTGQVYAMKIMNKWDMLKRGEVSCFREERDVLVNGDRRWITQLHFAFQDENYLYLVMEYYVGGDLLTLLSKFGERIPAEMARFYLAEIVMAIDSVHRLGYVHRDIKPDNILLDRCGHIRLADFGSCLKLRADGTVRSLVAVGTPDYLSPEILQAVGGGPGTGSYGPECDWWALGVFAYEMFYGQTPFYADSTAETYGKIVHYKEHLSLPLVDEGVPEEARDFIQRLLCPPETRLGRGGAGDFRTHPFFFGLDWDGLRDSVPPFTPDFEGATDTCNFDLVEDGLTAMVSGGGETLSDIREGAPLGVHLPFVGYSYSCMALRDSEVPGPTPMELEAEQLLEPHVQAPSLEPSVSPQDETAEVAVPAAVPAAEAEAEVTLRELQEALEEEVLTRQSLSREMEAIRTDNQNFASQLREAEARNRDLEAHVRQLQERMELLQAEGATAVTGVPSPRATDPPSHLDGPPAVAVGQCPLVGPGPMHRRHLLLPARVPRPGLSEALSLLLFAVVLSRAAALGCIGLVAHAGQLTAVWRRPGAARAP

[9] = target: T3, Myotonin-protein kinase (Homo sapiens); conditions: at 10 µM
[10] = target: T4, Serine/threonine-protein kinase 17A (Homo sapiens) (UniProt Q9UEE5); conditions: at 1 µM
T4 sequence (whole entry): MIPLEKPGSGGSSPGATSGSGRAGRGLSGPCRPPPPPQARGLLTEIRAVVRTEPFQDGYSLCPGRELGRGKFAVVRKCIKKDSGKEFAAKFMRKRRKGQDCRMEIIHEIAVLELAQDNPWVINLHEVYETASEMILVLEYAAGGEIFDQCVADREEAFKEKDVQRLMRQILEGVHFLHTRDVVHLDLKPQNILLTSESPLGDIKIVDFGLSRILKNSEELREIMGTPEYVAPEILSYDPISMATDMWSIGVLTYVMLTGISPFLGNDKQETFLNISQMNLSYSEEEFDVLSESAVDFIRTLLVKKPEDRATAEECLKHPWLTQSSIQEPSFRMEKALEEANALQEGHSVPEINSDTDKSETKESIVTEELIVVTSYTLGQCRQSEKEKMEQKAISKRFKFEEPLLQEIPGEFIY

[11] = target: T4, Serine/threonine-protein kinase 17A (Homo sapiens); conditions: at 10 µM
[12] = target: T5, Dual specificity tyrosine-phosphorylation-regulated kinase 2 (Homo sapiens) (UniProt Q92630); conditions: at 1 µM
T5 sequence (whole entry): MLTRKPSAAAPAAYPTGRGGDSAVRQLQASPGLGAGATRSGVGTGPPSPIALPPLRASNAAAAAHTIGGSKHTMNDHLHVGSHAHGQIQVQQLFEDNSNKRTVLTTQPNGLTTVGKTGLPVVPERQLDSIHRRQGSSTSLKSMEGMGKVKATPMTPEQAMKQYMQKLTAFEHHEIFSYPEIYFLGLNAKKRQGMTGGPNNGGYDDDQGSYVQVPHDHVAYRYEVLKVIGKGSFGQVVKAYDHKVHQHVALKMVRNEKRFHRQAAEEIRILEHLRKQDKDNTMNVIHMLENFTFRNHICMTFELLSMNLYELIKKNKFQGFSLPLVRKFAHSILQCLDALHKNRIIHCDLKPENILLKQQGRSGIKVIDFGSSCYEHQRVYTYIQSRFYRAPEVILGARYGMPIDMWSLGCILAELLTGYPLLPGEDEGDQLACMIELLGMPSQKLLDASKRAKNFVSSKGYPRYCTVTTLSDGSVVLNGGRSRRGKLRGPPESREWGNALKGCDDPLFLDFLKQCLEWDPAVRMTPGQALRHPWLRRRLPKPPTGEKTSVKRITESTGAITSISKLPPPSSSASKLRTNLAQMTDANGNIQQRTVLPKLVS

[13] = target: T5, Dual specificity tyrosine-phosphorylation-regulated kinase 2 (Homo sapiens); conditions: at 10 µM
[14] = target: T6, Ephrin type-A receptor 1 (Homo sapiens) (UniProt P21709); conditions: at 1 µM
T6 sequence (whole entry): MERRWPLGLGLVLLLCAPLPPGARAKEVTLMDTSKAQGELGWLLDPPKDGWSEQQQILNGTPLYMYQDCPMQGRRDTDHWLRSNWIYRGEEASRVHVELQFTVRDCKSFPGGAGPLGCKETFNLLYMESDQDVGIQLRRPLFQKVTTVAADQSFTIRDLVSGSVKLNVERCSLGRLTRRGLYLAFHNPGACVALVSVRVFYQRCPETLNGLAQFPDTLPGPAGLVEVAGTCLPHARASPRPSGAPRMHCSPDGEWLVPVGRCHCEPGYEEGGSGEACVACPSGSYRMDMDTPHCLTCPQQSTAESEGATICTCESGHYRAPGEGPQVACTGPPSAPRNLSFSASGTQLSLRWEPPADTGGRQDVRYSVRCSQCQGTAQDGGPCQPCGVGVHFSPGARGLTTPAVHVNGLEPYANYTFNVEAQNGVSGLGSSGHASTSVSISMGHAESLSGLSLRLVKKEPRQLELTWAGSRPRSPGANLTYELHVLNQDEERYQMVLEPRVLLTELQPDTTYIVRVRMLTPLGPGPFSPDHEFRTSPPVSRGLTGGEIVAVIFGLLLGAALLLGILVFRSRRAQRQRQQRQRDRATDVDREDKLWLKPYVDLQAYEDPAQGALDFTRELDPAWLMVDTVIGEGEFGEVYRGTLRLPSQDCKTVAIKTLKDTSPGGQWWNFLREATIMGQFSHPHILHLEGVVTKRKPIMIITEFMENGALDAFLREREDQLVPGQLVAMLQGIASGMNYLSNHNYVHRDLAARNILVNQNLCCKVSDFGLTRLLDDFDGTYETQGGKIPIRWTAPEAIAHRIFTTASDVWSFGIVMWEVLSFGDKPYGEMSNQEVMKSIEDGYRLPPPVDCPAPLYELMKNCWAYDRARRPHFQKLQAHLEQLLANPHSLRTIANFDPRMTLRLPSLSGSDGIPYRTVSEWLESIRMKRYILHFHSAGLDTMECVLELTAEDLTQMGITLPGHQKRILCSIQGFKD

[15] = target: T6, Ephrin type-A receptor 1 (Homo sapiens); conditions: at 10 µM
[16] = target: Ephrin type-A receptor 2 (Homo sapiens) (UniProt P29317); conditions: at 1 µM
[17] = target: Ephrin type-A receptor 2 (Homo sapiens) (UniProt P29317); conditions: at 10 µM
[18] = target: T7, Ephrin type-A receptor 3 (Homo sapiens) (UniProt P29320); conditions: at 1 µM
T7 sequence (whole entry): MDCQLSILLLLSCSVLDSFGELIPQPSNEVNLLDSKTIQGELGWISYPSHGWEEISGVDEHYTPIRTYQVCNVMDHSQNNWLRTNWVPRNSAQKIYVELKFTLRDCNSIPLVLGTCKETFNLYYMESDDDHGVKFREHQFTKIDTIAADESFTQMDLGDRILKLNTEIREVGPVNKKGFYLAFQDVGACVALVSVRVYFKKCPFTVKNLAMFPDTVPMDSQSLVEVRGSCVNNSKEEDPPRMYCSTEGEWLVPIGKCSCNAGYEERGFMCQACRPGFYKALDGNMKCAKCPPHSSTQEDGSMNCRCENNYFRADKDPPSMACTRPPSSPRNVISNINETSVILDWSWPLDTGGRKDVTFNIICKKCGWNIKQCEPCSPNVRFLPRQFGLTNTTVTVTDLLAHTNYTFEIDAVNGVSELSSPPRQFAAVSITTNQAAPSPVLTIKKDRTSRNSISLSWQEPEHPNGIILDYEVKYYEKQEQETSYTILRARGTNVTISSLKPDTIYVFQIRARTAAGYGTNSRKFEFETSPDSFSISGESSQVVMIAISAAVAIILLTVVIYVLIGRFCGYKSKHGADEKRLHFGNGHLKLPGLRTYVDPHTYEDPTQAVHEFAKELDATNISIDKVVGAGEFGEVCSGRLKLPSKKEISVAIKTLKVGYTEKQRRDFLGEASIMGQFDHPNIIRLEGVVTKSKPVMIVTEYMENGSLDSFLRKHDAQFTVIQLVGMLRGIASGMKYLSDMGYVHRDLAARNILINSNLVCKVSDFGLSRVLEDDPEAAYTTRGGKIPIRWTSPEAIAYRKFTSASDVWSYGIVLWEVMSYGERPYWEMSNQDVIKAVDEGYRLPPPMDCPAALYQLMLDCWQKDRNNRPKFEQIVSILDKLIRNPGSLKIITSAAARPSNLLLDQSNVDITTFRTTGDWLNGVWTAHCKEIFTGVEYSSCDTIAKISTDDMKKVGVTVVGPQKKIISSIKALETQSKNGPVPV

[19] = target: Epidermal growth factor receptor (Homo sapiens) (UniProt P00533); conditions: at 1 µM
[20] = target: Epidermal growth factor receptor (Homo sapiens) (UniProt P00533); conditions: at 10 µM

Chain of Ephrin type-A receptor 2 (Homo sapiens) (P29317 whole entry): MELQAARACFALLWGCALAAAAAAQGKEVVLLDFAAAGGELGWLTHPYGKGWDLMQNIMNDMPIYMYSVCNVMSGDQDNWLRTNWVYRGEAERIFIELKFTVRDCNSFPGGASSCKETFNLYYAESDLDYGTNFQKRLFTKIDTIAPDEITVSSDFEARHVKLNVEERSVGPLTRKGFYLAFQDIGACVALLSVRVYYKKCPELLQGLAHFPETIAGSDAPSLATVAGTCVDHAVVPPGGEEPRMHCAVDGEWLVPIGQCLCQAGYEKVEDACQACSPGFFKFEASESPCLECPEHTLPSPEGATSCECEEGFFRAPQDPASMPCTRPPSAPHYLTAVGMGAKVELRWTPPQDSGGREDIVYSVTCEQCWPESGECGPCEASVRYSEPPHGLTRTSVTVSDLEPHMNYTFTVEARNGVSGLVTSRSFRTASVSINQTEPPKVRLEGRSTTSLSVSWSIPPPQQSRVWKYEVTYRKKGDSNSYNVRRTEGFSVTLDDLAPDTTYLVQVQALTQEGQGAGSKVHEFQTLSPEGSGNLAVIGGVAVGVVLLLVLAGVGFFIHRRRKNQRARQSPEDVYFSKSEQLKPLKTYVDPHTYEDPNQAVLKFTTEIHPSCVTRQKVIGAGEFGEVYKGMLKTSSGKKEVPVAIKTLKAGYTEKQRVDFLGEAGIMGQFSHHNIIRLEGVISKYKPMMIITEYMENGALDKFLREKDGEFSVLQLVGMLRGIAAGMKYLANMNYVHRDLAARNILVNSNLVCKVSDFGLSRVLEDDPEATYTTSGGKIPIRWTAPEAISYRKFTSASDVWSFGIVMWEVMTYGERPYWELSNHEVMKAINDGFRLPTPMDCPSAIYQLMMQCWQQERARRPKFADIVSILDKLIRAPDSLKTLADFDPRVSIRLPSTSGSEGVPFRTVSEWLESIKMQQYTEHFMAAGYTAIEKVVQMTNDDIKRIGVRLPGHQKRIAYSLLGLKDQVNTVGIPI
Chain of Death-associated protein kinase 2 (Homo sapiens) (Q9UIK4 whole entry, looked up): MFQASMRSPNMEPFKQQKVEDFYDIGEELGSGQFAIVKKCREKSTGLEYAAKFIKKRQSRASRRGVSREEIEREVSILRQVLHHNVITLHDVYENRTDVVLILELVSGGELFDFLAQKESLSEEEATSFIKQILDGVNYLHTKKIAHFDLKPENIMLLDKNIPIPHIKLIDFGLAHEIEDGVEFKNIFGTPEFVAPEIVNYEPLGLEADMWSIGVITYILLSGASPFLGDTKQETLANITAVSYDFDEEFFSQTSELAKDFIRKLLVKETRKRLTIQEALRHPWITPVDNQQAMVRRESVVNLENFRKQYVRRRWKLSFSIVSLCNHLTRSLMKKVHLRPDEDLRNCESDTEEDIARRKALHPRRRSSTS
Chain of Death-associated protein kinase 1 (Homo sapiens) (P53355 whole entry, looked up): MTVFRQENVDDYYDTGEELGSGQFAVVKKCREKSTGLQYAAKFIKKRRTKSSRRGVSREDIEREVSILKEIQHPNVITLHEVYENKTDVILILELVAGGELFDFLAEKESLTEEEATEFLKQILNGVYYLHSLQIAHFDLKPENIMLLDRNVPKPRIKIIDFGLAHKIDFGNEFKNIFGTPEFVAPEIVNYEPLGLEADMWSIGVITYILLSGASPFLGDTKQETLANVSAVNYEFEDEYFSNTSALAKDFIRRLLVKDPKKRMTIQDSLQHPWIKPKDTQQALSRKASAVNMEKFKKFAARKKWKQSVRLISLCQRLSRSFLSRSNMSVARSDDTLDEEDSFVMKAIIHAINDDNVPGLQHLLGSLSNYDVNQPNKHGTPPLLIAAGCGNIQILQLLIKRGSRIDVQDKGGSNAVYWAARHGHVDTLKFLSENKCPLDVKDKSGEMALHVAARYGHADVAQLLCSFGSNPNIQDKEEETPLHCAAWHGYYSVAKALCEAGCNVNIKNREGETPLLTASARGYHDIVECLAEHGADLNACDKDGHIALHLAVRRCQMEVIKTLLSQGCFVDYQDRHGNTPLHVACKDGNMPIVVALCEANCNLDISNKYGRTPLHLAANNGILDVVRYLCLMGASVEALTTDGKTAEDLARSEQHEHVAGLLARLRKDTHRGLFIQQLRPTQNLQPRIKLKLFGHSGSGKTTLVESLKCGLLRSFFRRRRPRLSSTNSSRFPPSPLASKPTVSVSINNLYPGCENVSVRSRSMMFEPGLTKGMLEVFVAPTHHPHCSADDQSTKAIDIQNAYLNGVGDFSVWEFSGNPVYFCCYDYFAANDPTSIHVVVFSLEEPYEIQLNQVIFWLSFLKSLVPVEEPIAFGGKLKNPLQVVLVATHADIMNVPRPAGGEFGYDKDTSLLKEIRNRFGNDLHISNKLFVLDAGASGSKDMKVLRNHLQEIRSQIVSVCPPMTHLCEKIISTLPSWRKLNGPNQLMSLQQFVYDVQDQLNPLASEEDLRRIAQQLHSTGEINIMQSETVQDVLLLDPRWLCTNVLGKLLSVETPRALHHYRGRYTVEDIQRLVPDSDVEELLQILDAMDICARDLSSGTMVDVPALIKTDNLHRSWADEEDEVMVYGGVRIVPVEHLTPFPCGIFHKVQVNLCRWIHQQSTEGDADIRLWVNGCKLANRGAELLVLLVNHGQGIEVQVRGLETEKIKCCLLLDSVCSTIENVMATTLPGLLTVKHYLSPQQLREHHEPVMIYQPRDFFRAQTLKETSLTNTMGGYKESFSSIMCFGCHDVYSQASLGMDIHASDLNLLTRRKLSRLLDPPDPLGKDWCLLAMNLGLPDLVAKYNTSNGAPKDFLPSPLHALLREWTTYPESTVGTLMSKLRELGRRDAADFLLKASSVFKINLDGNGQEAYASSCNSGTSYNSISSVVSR
Chain of Epidermal growth factor receptor (Homo sapiens) (P00533 whole entry): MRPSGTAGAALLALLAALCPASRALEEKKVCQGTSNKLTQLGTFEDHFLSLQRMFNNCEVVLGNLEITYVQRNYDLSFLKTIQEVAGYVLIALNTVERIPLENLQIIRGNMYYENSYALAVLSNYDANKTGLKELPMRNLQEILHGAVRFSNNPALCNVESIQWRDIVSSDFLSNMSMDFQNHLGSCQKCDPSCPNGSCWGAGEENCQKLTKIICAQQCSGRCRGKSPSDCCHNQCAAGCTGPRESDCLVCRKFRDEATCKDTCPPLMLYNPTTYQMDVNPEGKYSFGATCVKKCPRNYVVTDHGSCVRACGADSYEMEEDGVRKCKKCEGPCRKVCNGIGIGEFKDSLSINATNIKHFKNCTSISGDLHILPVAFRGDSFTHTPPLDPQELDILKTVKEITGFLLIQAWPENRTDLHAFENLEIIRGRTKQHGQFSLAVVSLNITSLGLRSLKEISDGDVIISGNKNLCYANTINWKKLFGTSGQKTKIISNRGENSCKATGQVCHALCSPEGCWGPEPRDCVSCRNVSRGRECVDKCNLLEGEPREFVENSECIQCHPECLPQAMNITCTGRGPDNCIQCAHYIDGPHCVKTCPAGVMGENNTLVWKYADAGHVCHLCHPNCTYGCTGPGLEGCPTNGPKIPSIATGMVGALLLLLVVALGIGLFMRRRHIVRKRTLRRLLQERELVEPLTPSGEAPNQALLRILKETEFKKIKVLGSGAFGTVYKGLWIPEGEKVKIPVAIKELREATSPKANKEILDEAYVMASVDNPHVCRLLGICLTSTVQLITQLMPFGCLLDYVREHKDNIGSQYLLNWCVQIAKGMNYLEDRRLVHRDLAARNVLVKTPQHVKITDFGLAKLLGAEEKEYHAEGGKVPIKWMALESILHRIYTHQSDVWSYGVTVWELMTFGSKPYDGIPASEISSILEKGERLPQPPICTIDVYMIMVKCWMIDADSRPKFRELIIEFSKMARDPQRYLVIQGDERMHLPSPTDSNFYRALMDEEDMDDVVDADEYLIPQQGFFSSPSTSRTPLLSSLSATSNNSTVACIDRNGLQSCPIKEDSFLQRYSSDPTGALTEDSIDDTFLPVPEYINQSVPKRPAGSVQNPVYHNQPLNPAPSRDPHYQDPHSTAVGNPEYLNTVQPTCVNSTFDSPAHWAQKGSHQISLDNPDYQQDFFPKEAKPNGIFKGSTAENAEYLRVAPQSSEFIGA

SMILES | residual activity [1] | residual activity [2] | residual activity [3] | residual activity [4] | residual activity [5] | residual activity [6] | residual activity [7] | residual activity [8] | residual activity [9] | residual activity [10] | residual activity [11] | residual activity [12] | residual activity [13] | residual activity [14] | residual activity [15] | residual activity [16] | residual activity [17] | residual activity [18] | residual activity [19] | residual activity [20]
Cc1nc2cc3nc(-c4cccs4)cnc3cc2n1C | 86% | 105% | 108% | 115% | 108% | 111% | 93% | 113% | 117% | 64% | 14% | 108% | 87% | 111% | 121% | 110% | 105% | 127% |  | 
Cc1ccc(NC2=CC(=O)c3sc(C)nc3C2=O)cc1 | 89% | 99% | 94% | 118% | 93% | 94% | 101% | 121% | 91% | 109% | 81% | 85% | 100% | 95% | 91% | 95% | 102% | 92% |  | 
O=[N+]([O-])c1ccc(-c2nc(-c3ccc(F)cc3)c(-c3ccncc3)[nH]2)cc1 | 65% | 108% | 101% | 117% | 111% | 77% | 52% | 96% | 93% | 116% | 104% | 100% | 91% | 83% | 92% | 89% | 97% | 99% | 87% | 95%
CO[C@H]1C[C@@H]2CC[C@@H](C)[C@@](O)(O2)C(=O)C(=O)N2CCCC[C@H]2C(=O)O[C@H]([C@H](C)C[C@@H]2CC[C@@H](O)[C@H](OC)C2)CC(=O)[C@H](C)/C=C(\C)[C@@H](O)[C@@H](OC)C(=O)[C@H](C)C[C@H](C)/C=C/C=C/C=C/1C | 108% | 93% | 110% | 137% | 360% | 115% | 110% | 145% | 139% | 113% | 149% | 99% | 101% | 84% | 65% | 110% | 120% | 103% |  | 
